Bim-Bcl-2: human Bim-Bcl-2 interaction inhibition. Bead-based flow cytometry, Bim peptide-Bcl-2 binding. inhibition, % at 10 µM. hit rate 0.06% among 190,000; in the data active = inhibition above about 40%;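 also: 0% = no compound wells with probe peptide and 100% = reference peptide inhibitor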
Target sequence (P10415 whole entry, looked up): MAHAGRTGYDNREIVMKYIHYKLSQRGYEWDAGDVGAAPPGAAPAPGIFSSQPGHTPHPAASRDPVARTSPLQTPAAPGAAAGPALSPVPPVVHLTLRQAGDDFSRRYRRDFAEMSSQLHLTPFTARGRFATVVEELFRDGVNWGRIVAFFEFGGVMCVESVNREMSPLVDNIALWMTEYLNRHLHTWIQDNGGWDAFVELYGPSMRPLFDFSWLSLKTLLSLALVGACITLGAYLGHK
BCLXL inh: blocks human Bcl-xL binding to Bim BH3 peptide | hit rate 0.7% among 320,000 | inhibition, % at 10.9 µM | AID 2129 | Q07817 | GST-Bcl-xL / FITC-Bim BH3 peptide fluorescence polarization;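 active = inhibition above the mean of all tested compounds plus 3 SD, cutoff set per campaign, cut at about 30% in these data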;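 also: 0% = DMSO wells and 100% = unlabeled Bim-BH3 peptide competitor; inhibitors lower millipolarization by displacing the labeled peptide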
Target sequence (Q07817 whole entry, looked up): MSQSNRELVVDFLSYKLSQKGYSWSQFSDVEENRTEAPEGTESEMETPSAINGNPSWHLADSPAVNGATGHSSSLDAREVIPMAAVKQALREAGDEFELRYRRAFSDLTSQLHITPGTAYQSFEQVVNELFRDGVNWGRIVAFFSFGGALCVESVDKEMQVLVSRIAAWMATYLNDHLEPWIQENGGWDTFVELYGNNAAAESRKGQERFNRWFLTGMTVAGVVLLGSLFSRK
Bfl-1 Bim block: disrupts Bim binding to human Bfl-1 | Q16548 | Bead-based flow cytometry, Bim-Bfl-1 binding inhibition | inhibition, % at 10 µM | hit rate 0.12% among 190,000;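 also: 0% = wells without compound plus tracer and 100% = blocker peptide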
Bcl-XL Bim block: inhibitors of Bim-Bcl-XL interaction, human | Bim peptide-Bcl-XL binding, bead flow cytometry, fluorescence | inhibition, % at 10 µM | hit rate 0.04% among 190,000 | Q07817
Bim-Bcl-W: disrupts Bim peptide binding to human Bcl-W; Q92843; bead-based flow cytometry; inhibition, % at 10 µM; hit rate 0.02% among 190,000; AID 952;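 also: 0% = bound tracer without compound and 100% = peptide blocker; higher means less fluorescent Bim peptide bound to Bcl-W beads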
Bcl-B Bim block: human Bim-Bcl-B interaction inhibition | hit rate 0.073% among 190,000 | bead-based flow cytometry, Bim peptide-Bcl-B binding | Q9HD36 | inhibition, % at 10 µM;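 also: 0% = tracer peptide without compound and 100% = reference inhibitor peptide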
* hit, by the source's call; / = no result shown; + = active, no number. Sampled rows, rich in hits. Any-hit rate of the full collection: about 0.81%. Rule as the data show it, unless noted: active = inhibition above about 40%.

SMILES	Bim-Bcl-2	BCLXL inh	Bfl-1 Bim block	Bcl-XL Bim block	Bim-Bcl-W	Bcl-B Bim block
Cc1ccc(/C=C/C(=O)Nc2cc(=O)n(C)c(=O)n2C)o1	3	33*	5	0	0	-6
N#Cc1c(=O)c2nc(NCc3ccccc3)ncc2n2ccccc12	-6	44*	-9	6	9	4
O=C(CCc1ccncc1)NC1CCCc2c1cnn2-c1cc(F)cc(F)c1 (configuration not stated)	/	1	/	/	/	/
O=c1[nH]c(C2CCN(S(=O)(=O)c3ccccc3)CC2)nc2c1nnn2Cc1ccccc1	-3	1	-7	-3	-5	-4
Cc1ccc(N2C(=O)c3cccc4c(N5CCN(C)CC5)ccc(c34)C2=O)c2cccnc12	-6	+	-9	-6	0	-8
CCOc1ccc(N2CC(C(=O)Nc3ccccc3N3CCCC3)CC2=O)cc1 (configuration not stated)	/	-1	/	/	/	/
CN(Cc1c(F)cccc1Cl)C(=O)CCc1c[nH]c2ccccc12	/	-1	/	/	/	/
CCOC(=O)c1nnn(CC(=O)NC(=O)Nc2ccccc2)c1C(=O)OCC	0	53*	0	-2	-1	-1
CCC1=C/C(=C/N(C)c2ccccc2)C(=O)S1	-9	31*	-2	-9	2	-31
COC(=O)CNc1ccc2c(c1)OCO2	/	31*	12	8	4	-8
O=C(O)c1ccc2nc(-c3ccco3)c(-c3ccco3)nc2c1	3	/	12	0	6	1
COc1cccc(N=Cc2ccc(O)cc2O)c1	2	43*	5	3	4	5
Cc1ccc(-n2nc3c(=O)n(CC(=O)NC(C)CCc4ccccc4)nc(C)c3c2C)cc1 (configuration not stated)	/	0	/	/	/	/
O=C(NCCCO)Nc1ccc2nc(-c3ccco3)c(-c3ccco3)nc2c1	46*	120*	65*	29	46*	28
CC1=CC(=Nc2c(C)n(C)n(-c3ccccc3)c2=O)C=CC1=O	/	125*	/	/	/	/
Nc1ccc2nc3c(=O)n(CCc4ccccc4)c(=O)[nH]c3nc2c1	/	181*	/	/	/	/
O=C(N/N=C/c1cccnc1)c1cccc(NC(=O)c2ccccc2Cl)c1	/	6	/	/	/	/
Cc1cc2c(c(=O)o1)C(c1ccc([N+](=O)[O-])o1)C(C#N)=C(N)O2 (configuration not stated)	/	46*	/	/	/	/
O=C(Nc1cccc(C(F)(F)F)c1)c1ccc2nc(-c3ccco3)c(-c3ccco3)nc2c1	21	32*	15	16	17	6
O=C(Cc1ccc(Cl)cc1)NC1CCCN(Cc2ccccc2F)C1 (configuration not stated)	/	8	/	/	/	/
CC[n+]1c(/C=C/C=C/N(C(C)=O)c2ccccc2)sc2ccccc21	/	-8	9	/	43*	2
COc1ccc(S(=O)(=O)Nc2ccc(F)cc2F)cc1C(=O)N1CCOCC1	/	3	/	/	/	/
COc1ccc(NC(=O)Cc2ccccc2)cn1	-3	38*	-5	-2	1	0
CC12CCC(=O)N1C(C(=O)OCC(=O)Nc1sccc1C#N)CS2 (configuration not stated)	-3	40*	-9	-2	1	-5
CC(C)c1ccc(N2C(=O)/C(=C/N(C)C)SC2=S)cc1	/	+	/	/	/	/
SMILES	Bim-Bcl-2	BCLXL inh	Bfl-1 Bim block	Bcl-XL Bim block	Bim-Bcl-W	Bcl-B Bim block
O=C1c2ccccc2C(=O)C1(CO)c1ccc(OC(F)F)cc1	/	8	/	/	/	/
COc1cccc(NC(=O)CN(C2=NC3CS(=O)(=O)CC3S2)c2cccc(C)c2)c1 (configuration not stated)	/	3	/	/	/	/
CC(Oc1ccccc1)C(=O)Nc1nnc(S(=O)(=O)Nc2ccccc2)s1 (configuration not stated)	/	4	/	/	/	/
COc1ccc(NC(=O)/C=C/c2cccc(C(F)(F)F)c2)cn1	/	9	/	/	/	/
O=C(NN1C(=O)/C(=C/C=C/c2ccco2)SC1=S)c1ccncc1	/	46*	/	/	/	/
COc1ccc2nc(N3CCCCC3)c(C#N)cc2c1	-5	32*	-3	-1	0	2
COc1ccc(Cl)cc1-n1c(C)cc(C(=O)O)c1C	-13	-2	-11	-9	4	-36
Cc1ccc(O)c(CP(=O)(c2ccccc2)c2ccccc2)c1	-2	6	1	-3	-1	-4
O=C(c1c[nH]c(C(=O)N2CCN(c3ccccc3F)CC2)c1)c1cccc(Cl)c1Cl	-2	/	-3	1	1	-3
Cc1cccc(-c2cccc(NC(=O)C3CCCN(C(=O)c4csc(C)n4)C3)c2)c1 (configuration not stated)	/	2	/	/	/	/
Cc1cc2cc(CNC(=O)C(C)Oc3ccccc3)ccc2n1C (configuration not stated)	/	38*	/	/	/	/
COc1cc(/C=C2/C(C)=C(C#N)c3nc(N)c(C#N)c(C)c32)ccc1OCC(=O)O	0	31*	6	5	5	5
Cc1ccc(-n2c(C)cc(-c3csc(N)n3)c2C)cc1	4	11	1	-7	-6	-10
COc1ccc2c(c1)c1nc3ccccc3nc1n2Cc1ccc(OC(C)C)c(OC)c1	-2	42*	-12	-9	-6	-18
Cc1ccc(NC(=O)C(C)OC(=O)CCC2CCCCC2)cc1 (configuration not stated)	/	3	/	/	/	/
COC(=O)C1=COC(C)C2CN3CCc4c([nH]c5cc(OC)c(OC)cc45)C3CC12 (configuration not stated)	/	92*	/	/	/	/
C=C(C)c1cccc(C(C)(C)NC(=O)Nc2ccc(OC)nc2)c1	/	82*	/	/	/	/
CS(=O)(=O)Nc1ccc(C(=O)NCCc2ccccc2)cc1	-6	145*	-10	-2	0	-7
O=C1c2ccccc2-c2onc3c(Oc4ccccc4)cc(O)c1c23	22	/	43*	29	28	-14
CC(C)c1ccc(/C=C2\Oc3c(ccc(O)c3CN3CCN(C)CC3)C2=O)cc1	-1	41*	-4	-2	-1	-1
Nc1c(C(=O)N/N=C/c2cccnc2)oc2nc(-c3ccccc3)cc(-c3ccco3)c12	/	-22	/	/	/	/
COc1ccc(NC(=S)Nc2ccccc2)cn1	-8	11	-11	-7	-2	-5
CCCC(=Nc1ccc(N)cc1)C1=C(O)C(C(=O)OC)C(C)(C)CC1=O (configuration not stated)	2	44*	2	7	3	13

Screens deposited in PubChem by several laboratories.
